Mtb MenB inh: Mtb MenB enzyme inhibition | MenB enzyme assay, absorbance read-out | inhibition, % (concentration not given with the values) | 100,000 tested, 0.43% active | P9WNP5; in the data active means inhibition above about 21%, passing the limit was not always enough
Target sequence (P9WNP5 whole entry, looked up): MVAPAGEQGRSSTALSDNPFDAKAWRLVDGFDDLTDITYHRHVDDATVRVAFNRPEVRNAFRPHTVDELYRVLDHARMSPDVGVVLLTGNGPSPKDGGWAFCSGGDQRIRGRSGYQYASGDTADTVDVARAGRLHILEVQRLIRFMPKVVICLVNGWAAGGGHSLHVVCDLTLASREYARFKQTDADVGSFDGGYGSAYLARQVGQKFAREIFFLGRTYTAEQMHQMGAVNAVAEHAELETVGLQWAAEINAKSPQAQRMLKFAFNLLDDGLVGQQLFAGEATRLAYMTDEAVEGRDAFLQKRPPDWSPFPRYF
AID504770: E. coli YBA685 growth inhibition, screen for V. cholerae RctB inhibitors. z-score (no concentration beside the values). 130,000 tested, 0.27% active. AID 504770. E. coli YBA685 rctB-dependent plasmid, OD600 growth, 3 h; active compounds read low; in the data active means z-score below about -2, passing the limit was not always enough
Polio RdRp inh: poliovirus RNA polymerase inhibition | P03300 | poliovirus polymerase elongation, fluorescence polarization; active compounds read low | % elongation, % (compound at 16.7 µg/mL) | 150,000 tested, 0.66% active | AID 588519; in the data active means % elongation below about 90%
Mtb MbtI inh: MbtI salicylate synthase inhibition | purified MbtI enzyme, fluorescence intensity read-out | inhibition, % (test concentration not listed) | 100,000 tested, 0.89% active; in the data active means inhibition mostly above about 56%, no sharp cut-off; inactive means mostly below about 77%
Large screens that a line does not name were inactive. Rows were chosen to be rich in hits. Some 1.5% of all compounds tested hit in one or more screens of this group.

NC(=O)/C=C/C(=O)Nc1ccc2c(c1)OCO2	Mtb MbtI inh 101.3
CN1C(=O)C(=Cc2cccs2)C(=O)N(C)C1=S	none
COc1ccc(-n2c(-c3ccco3)nc3ccccc3c2=O)cc1	none
Cc1cc(N)cc2[nH]c(-c3ccc(N)cc3)nc12	Polio RdRp inh 66.0 (no result: Mtb MbtI inh)
COc1ccc(/C=N/n2cn[nH]c2=S)cc1OC	none
Cc1cccc(N2CCCn3c2nc2c3c(=O)n(C)c(=O)n2C)c1	none
COc1cc(C=C(C#N)C#N)ccc1O	Mtb MbtI inh 59.3
CC(C)N(CC(=O)Nc1ccc2c(c1)OCCO2)c1ccccc1	none
CCn1cc(C(=O)O)c(=O)c2cc(F)c(F)cc21	none
CC(CC1CC(C)(C)OC1=O)c1nc(=S)[nH][nH]1 (stereo not given)	Mtb MbtI inh 64
O=C(O)COc1ccc2ccccc2c1Br	none (no result: Mtb MenB inh)
CNc1c(C(=O)c2ccc(F)cc2)sc(N)c1C#N	none
O=C(Oc1ccccc1OC(=O)c1ccccc1)c1ccccc1	none
CC(C)(C(=O)Nc1ccc2c(c1)OCO2)C(=O)Nc1ccc2c(c1)OCO2	Mtb MenB inh 40.9
COC(=O)c1ccc(NC(C)=O)c(C(=O)OC)c1	none (no result: Mtb MenB inh, Polio RdRp inh, Mtb MbtI inh)
CCOC(=O)C(C)Sc1nc2c([nH]c3ccccc32)c(=O)n1-c1ccc(F)cc1 (stereo not given)	none (no result: Mtb MenB inh, Polio RdRp inh, Mtb MbtI inh)
Cc1ccccc1NC(=O)/C=C\C(N)=O	Mtb MbtI inh 99
O=C(CC(NCCN1CCOCC1)C(=O)O)Nc1ccc2ccccc2c1 (stereo not given)	none
Nc1nc(N)nc(-c2ccccc2)n1	none
CCOC(=O)C1CCN(C(=S)c2ccccc2)CC1	Mtb MbtI inh 59
CCOc1ccccc1NC(=O)/C=C/C(N)=O	none (no result: Mtb MenB inh, Polio RdRp inh, Mtb MbtI inh)
Cc1ccc(C(=O)CBr)cc1C	Mtb MbtI inh 88.4 (no result: Mtb MenB inh)
S=c1[nH]cc2ccccn12	none
O=C(Nc1cccc(F)c1)[C@H](Cc1ccccc1)N1Cc2ccccc2C1=O	none
Oc1nc2ccccn2c1-c1c(O)nc2ccccn12	Polio RdRp inh 21.0 (no result: Mtb MenB inh)
CC(=O)Nc1ccc(C(=S)NCCCO)cc1	Polio RdRp inh 77
CC(OC(=O)c1ccc2ccccc2n1)C(=O)N(C)c1ccccc1 (stereo not given)	none (no result: Polio RdRp inh)
c1coc(CNc2nc(C34CC5CC(CC(C5)C3)C4)cs2)c1	Mtb MbtI inh 59.3
FC(F)(F)c1ccccc1NNC(=S)NCCN1CCOCC1	Mtb MbtI inh 71.5
CN(C)C(=O)CSCc1c(Cl)cccc1Cl	Polio RdRp inh 34
COC(=O)CC1SC(=O)NC1=Nc1ccc(C)cc1 (stereo not given)	none (no result: Mtb MenB inh, Polio RdRp inh, Mtb MbtI inh)
Cc1ccc(S(=O)(=O)c2ccc(C)cc2)cc1	none
COc1cccc(N2C(=O)CC(Sc3nnc(C)s3)C2=O)c1 (stereo not given)	Mtb MbtI inh 100
Cc1cccc2nc(CSC(=S)NCc3cccnc3)cn12	AID504770 -3.7 (no result: Mtb MenB inh, Polio RdRp inh, Mtb MbtI inh)
O=C(Nc1ccccc1)c1ccccc1OCC(=O)N1CCCC1	AID504770 -3
Cc1cc(C(=O)CN2C(=O)c3cccc(N)c3C2=O)c(C)n1-c1cccc(S(=O)(=O)N2CCOCC2)c1	none
NC(=O)/C=C/C(=O)Nc1ccccc1Cl	Mtb MbtI inh 100
CC1=C(C)CC2C(=O)N(c3ccc(N4CCOCC4)cc3)C(=O)C2C1 (stereo not given)	none (no result: Mtb MenB inh)
CCC(C(=O)N1CCCC1)n1nc(C)c2sc3ccccc3c2c1=O (stereo not given)	none
Cc1cc(C(=O)NNC2=NCCCCC2)n[nH]1	none
Cc1ccsc1C(N)=S	none
CCOc1nnc(NS(=O)(=O)c2ccc(N=Cc3ccccc3O)cc2)s1	none (no result: Mtb MbtI inh)
COc1ccc(C)cc1NS(=O)(=O)c1ccc(-c2cnc(C3CC3)o2)cc1	none (no result: Mtb MenB inh, AID504770, Mtb MbtI inh)
COC(=O)c1ccc(/C=[N+](/[O-])C2(C)CCCCC2=O)cc1 (stereo not given)	none
COc1ccc(N=C2C(=O)Nc3ccc(Br)cc32)cc1	none
Oc1ccc(CN2CCN(c3ccccc3)CC2)c2cccnc12	none
CCCC(C)C1C(C#N)=C(N)Oc2cc(N)ccc21 (stereo not given)	none
O=C1c2ccccc2C(=O)C1c1ccc(OC(F)F)cc1	Mtb MbtI inh 80
CC(C)[C@H](NC(=O)COc1ccc2ccccc2c1)C(=O)O	none
N#C/C(=C\c1ccc(O)c(O)c1)C(N)=S	Mtb MbtI inh 71.5 (no result: AID504770)
COc1ccc(CCN=C=S)cc1	Polio RdRp inh 77, Mtb MbtI inh 96
O=c1c2ccccc2[se]n1-c1ccccc1	Mtb MbtI inh 103.2 (no result: AID504770)
CCn1cc(C(=O)O)c(=O)c2cnc(N3CCN(C(=S)NCc4ccccc4)CC3)nc21	AID504770 -3.4
CC1(C)C(=O)Nc2ccccc2N1C(=O)Cn1nc(C(=O)O)c2ccccc2c1=O	none
Cc1ccc(C(=O)CC(NCCN2CCOCC2)C(=O)O)cc1 (stereo not given)	Mtb MenB inh 32.9 (no result: Mtb MbtI inh)
O=C1c2ccccc2C(=O)N1CCSC1=Nc2ccccc2C2CC=NN12 (stereo not given)	Mtb MenB inh 34.1
CCCCN(C)C(=O)c1nn(C)c2c1CSc1ccccc1-2	none
CC(C)(C)NS(=O)(=O)Nc1ccccc1	Mtb MenB inh 36
CN(C)C(=S)Nc1ccc2c(c1)OCO2	Mtb MbtI inh 92.2
O=C(O)COc1ccc(-c2nnco2)cc1	Polio RdRp inh 89.0
COC(=O)c1ccc(/N=C/c2cc(C)n(C3CCCC3)c2C)s1	none
CCN(CC)Cn1c(=O)sc2ccccc21	none
O=C1C=CC(=O)c2c(Cl)ccc(Cl)c21	AID504770 -2
CSc1cccc(NC(=O)CCS(=O)(=O)c2ccc3c(c2)CCN3C(C)=O)c1	none
C=CCn1c(SC)nc2c1c(=O)[nH]c(=O)n2C	Mtb MbtI inh 96
O=C(/C=C/c1ccccc1)Nc1ccc(-c2nnc(-c3ccco3)o2)cc1	none
Cc1cc(Br)ccc1NC(=O)c1sc2nc3n(c(=O)c2c1C)CCCC3	none (no result: Mtb MenB inh, AID504770, Mtb MbtI inh)
C=CCN1C(=O)/C(=C\c2ccc(O)c(Br)c2)C(=O)NC1=S	none
Fc1cccc2c1CNC(=S)N2	Mtb MbtI inh 81.7
Cc1cc(=O)oc2cc(OC(C)C)c(Cl)cc12	none (no result: Mtb MenB inh)
COC(=O)CC1SC(=O)NC1=S (stereo not given)	Mtb MbtI inh 83.7
COC(=O)/C=C/S(=O)(=O)c1ccc(Br)cc1	AID504770 -2.8, Mtb MbtI inh 100
COc1ccc(-c2nnc(SC/C(O)=C(\C#N)c3nc4ccccc4s3)n2CC2CCCO2)cc1 (stereo not given)	none
CC(/C(O)=C(\C#N)c1nc2ccccc2[nH]1)N1C(=O)c2ccccc2C1=O (stereo not given)	none
CC(=O)Nc1ccccc1OCC(=O)NC(=O)Nc1ccc(C)cc1C	none
Cc1cc(NCCCN2CCCC2=O)n2c(nc3ccccc32)c1C#N	Mtb MenB inh 36.8
Cc1ccc2nc(N=C(N)N)nc(C)c2c1	none
CCCNC(=O)CSc1n[nH]c(=S)s1	Mtb MbtI inh 57
CC1CCCC(C)N1C(=O)COc1ccc(-c2nnco2)cc1 (stereo not given)	none
Cc1ccc(-n2[nH]c(=O)c(N=O)c2O)cc1C	Polio RdRp inh 78.0
CCOc1ccccc1C(=O)Nc1ccccc1	none
CC1CC(C)CN(S(=O)(=O)c2ccc3[nH]cc(C(=O)N4CCC5(CC4)OCCO5)c(=O)c3c2)C1 (stereo not given)	none
O=c1c2c([nH]c3ccccc13)CCCCC2	Mtb MenB inh 34.8
CCC(C(=O)N1CCN(c2ccccc2)CC1)n1nc(C)c2sc3ccccc3c2c1=O (stereo not given)	Polio RdRp inh 90.0 (no result: Mtb MenB inh, AID504770, Mtb MbtI inh)
COCCOc1ccc(C(F)(F)F)cc1Nc1nc2ccccc2o1	Polio RdRp inh 87
O=C(O)c1ccc2ncsc2c1	Polio RdRp inh 88.0 (no result: Mtb MenB inh)
CC(C)OC(=O)c1cc2c(ccn2-c2ccc(F)cc2)n1C	none
Cn1c(=O)[nH]c(=O)c2c1nc1n2CCCN1c1ccccc1	Mtb MenB inh 36

Source: PubChem BioAssay
